Holding throughout (experiment): DAPPL (digital affinity profiling via proximity ligation, sequencing); 10 mM Tris-HCl pH 7.5, 50 mM NaCl, 1 mM DTT, 4% glycerol, room temperature, 30 min; GST-TFs on glutathione beads, 16-mer random dsDNA library, 0.1% formaldehyde crosslink after washing; high values mean tight binding
One assay deals with T1, FLI1 (Homo sapiens, UniProt Q01543 1-452).
T1 sequence: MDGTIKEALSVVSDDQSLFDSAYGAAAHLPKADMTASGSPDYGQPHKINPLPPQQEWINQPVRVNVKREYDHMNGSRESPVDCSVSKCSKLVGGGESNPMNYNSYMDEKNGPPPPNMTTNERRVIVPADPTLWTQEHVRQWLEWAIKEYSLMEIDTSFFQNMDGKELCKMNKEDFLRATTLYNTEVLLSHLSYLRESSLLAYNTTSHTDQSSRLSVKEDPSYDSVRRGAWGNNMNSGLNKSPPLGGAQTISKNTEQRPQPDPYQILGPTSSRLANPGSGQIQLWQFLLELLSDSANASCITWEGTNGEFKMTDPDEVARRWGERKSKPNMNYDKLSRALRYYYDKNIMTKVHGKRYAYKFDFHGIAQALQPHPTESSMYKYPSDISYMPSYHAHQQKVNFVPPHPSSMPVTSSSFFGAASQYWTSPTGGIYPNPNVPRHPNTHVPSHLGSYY
As to conditions: protein: recombinant; tags: N-terminal GST; dsDNA, one strand shown. The method in brief:
(§1)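 Binding signal is each hexamer's read frequency for a factor divided by its frequency in the tag-only sample. The factors were GST-fused human transcription factors from yeast, captured on glutathione beads, DNA-barcoded and pooled with that sample. Pools were incubated with 200 nmole of a random double-stranded 16-mer DNA library in Tris/NaCl/DTT/glycerol buffer at room temperature for 30 min, then washed, crosslinked with 0.1% formaldehyde, proximity-ligated with BsaI/T4 ligase (1 h, 37 °C), PCR-amplified and sequenced on an Illumina NextSeq500.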

A further assay deals with T2, ELK1 (Homo sapiens, UniProt P19419 1-428).
T2 sequence: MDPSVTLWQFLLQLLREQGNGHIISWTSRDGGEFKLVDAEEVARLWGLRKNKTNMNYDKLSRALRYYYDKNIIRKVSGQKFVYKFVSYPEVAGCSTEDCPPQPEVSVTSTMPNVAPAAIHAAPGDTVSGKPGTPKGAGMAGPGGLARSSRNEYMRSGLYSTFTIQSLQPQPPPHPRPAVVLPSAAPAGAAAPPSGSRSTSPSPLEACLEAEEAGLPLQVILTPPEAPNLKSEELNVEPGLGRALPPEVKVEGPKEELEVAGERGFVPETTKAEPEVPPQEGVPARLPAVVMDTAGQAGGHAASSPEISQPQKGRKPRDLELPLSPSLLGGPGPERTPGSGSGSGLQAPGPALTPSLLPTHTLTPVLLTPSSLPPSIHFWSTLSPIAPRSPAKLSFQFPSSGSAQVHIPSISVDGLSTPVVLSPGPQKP
To be noted: protein: recombinant; tags: N-terminal GST; dsDNA, one strand shown. In outline: as §1

The next assay deals with T3, GABPA (Homo sapiens, UniProt Q06546 1-454).
T3 sequence: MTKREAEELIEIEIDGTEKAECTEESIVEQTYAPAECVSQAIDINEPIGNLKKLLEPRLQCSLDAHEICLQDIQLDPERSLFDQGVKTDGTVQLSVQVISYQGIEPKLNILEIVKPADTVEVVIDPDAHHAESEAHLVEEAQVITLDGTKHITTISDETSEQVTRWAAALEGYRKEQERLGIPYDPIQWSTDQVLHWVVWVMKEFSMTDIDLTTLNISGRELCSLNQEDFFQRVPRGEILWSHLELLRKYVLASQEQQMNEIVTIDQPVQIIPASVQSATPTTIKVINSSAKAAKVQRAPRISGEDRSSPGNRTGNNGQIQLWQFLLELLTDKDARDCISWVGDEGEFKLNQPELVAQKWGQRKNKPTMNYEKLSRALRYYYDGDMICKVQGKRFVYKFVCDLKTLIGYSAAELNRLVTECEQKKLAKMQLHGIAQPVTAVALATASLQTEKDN
As to conditions: protein: recombinant; tags: N-terminal GST; dsDNA, one strand shown. In outline:
as §1

Another assay has as its target T4, ERG (Homo sapiens, UniProt P11308 1-479).
T4 sequence: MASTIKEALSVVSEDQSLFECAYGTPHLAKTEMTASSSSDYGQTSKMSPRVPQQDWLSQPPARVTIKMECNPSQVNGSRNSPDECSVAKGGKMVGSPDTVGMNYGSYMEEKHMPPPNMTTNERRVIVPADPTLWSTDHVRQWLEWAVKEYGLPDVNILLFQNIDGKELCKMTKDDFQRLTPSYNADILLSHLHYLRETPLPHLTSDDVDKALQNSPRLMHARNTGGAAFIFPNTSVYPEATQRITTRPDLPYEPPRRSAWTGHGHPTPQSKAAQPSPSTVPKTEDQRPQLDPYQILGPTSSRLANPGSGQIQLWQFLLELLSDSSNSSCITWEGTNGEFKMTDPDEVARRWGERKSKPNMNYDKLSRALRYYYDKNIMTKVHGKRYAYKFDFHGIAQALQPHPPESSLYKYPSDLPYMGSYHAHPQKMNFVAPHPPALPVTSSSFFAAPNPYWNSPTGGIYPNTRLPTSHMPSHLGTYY
To be noted: protein: recombinant; tags: N-terminal GST; dsDNA, one strand shown. In outline: as §1

Another assay addresses ELF1 (Homo sapiens, UniProt P32519 1-619). To be noted: protein: recombinant; tags: N-terminal GST; dsDNA, one strand shown. The method in brief:
as §1

The next assay deals with T5, EHF (Homo sapiens, UniProt Q9NZC4 1-300).
T5 sequence: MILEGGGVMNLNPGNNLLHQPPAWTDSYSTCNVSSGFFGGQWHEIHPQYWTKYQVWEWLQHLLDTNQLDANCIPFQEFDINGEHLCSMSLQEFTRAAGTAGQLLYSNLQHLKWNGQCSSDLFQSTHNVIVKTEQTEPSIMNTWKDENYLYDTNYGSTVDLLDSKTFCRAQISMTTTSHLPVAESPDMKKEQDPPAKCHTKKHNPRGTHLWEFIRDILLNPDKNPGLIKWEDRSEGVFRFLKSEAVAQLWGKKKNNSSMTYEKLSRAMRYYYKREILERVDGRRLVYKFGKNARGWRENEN
As to conditions: protein: recombinant; tags: N-terminal GST; dsDNA, one strand shown. In outline:
as §1

Another assay deals with SPI1 (Homo sapiens, UniProt P17947 1-270). As to conditions: protein: recombinant; tags: N-terminal GST; dsDNA, one strand shown. The method in brief:
as §1

The next assay deals with SPIB (Homo sapiens, UniProt Q01892 1-262). As to conditions: protein: recombinant; tags: N-terminal GST; dsDNA, one strand shown. The method in brief:
as §1

A further assay has as its target T6, ELK3 (Homo sapiens, UniProt P41970 1-407).
T6 sequence: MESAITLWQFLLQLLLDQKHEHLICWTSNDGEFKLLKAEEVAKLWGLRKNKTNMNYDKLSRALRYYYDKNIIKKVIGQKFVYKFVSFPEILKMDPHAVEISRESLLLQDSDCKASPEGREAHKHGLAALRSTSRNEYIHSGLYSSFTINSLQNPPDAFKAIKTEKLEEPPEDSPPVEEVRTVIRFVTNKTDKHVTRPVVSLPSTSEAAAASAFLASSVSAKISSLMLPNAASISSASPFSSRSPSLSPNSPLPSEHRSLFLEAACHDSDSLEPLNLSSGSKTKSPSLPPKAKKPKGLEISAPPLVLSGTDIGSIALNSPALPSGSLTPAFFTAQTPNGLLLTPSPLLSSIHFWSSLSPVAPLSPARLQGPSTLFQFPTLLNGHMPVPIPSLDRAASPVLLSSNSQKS
To be noted: protein: recombinant; tags: N-terminal GST; dsDNA, one strand shown. The method in brief: as §1

For the next assay, the target named is T7, FEV (Homo sapiens, UniProt Q99581 1-238).
T7 sequence: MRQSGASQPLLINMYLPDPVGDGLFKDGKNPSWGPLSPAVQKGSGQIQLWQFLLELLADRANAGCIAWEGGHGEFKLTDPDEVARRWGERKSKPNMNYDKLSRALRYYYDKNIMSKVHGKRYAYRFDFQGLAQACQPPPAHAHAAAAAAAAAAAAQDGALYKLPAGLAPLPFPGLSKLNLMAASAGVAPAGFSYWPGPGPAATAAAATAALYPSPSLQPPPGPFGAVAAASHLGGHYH
To be noted: protein: recombinant; tags: N-terminal GST; dsDNA, one strand shown. In outline:
as §1

The target of another assay is ETV5 (Homo sapiens, UniProt P41161 1-510). As to conditions: protein: recombinant; tags: N-terminal GST; dsDNA, one strand shown. The method in brief:
as §1

In another assay the target is HSF1 (Homo sapiens, UniProt Q00613 1-529). As to conditions: protein: recombinant; tags: N-terminal GST; chain copies: 3; dsDNA, one strand shown. In outline: as §1
Another assay addresses T8, SPIC (Homo sapiens, UniProt Q8N5J4 1-248).
T8 sequence: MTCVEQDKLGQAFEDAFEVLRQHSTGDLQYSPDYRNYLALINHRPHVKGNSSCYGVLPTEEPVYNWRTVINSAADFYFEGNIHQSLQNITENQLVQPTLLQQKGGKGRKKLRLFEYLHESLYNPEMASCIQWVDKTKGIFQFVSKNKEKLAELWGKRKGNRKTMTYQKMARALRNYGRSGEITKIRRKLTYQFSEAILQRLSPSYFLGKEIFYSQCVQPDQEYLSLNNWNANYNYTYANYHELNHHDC
As to conditions: protein: recombinant; tags: N-terminal GST; dsDNA, one strand shown. The method in brief: as §1

A further assay addresses ELF4 (Homo sapiens, UniProt Q99607 1-663). To be noted: protein: recombinant; tags: N-terminal GST; dsDNA, one strand shown. In outline:
as §1

The next assay has as its target T9, ELK4 (Homo sapiens, UniProt P28324-2 1-405).
T9 sequence: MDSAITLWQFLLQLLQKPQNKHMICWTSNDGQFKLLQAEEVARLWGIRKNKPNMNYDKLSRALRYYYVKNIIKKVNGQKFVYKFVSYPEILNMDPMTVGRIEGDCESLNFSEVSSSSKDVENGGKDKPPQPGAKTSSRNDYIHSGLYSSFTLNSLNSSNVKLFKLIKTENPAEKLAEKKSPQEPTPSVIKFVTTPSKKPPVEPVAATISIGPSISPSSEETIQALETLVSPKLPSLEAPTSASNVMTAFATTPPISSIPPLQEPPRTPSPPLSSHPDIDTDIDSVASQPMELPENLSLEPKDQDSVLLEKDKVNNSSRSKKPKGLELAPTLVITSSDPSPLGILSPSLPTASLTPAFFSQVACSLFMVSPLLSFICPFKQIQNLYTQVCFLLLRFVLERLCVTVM
As to conditions: protein: recombinant; tags: N-terminal GST; dsDNA, one strand shown. The method in brief:
as §1

The next assay deals with T10, ETV2 (Homo sapiens, UniProt O00321 1-342).
T10 sequence: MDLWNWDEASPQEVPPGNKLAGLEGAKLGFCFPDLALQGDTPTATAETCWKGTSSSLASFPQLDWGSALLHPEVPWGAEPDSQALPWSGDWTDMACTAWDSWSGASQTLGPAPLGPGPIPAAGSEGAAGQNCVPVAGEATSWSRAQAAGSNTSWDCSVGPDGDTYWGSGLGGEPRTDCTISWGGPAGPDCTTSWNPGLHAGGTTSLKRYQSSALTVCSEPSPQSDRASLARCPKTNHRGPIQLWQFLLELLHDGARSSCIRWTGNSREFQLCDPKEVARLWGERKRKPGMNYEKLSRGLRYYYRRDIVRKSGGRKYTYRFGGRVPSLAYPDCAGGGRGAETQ
As to conditions: protein: recombinant; tags: N-terminal GST; dsDNA, one strand shown. The method in brief: as §1

Another assay addresses T11, ELF3 (Homo sapiens, UniProt P78545 1-371).
T11 sequence: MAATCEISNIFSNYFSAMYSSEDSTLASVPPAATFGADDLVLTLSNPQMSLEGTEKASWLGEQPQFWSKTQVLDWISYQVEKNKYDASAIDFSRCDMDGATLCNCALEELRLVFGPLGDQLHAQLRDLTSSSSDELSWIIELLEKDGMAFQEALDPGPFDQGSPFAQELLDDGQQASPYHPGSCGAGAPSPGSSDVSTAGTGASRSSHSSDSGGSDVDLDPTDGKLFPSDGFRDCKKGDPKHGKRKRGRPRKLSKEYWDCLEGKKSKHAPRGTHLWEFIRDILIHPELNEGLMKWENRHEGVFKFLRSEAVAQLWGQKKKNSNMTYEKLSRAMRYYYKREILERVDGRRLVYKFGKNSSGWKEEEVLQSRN
To be noted: protein: recombinant; tags: N-terminal GST; dsDNA, one strand shown. The method in brief:
as §1

The target in a further assay is CRX (Homo sapiens, UniProt O43186 1-299). To be noted: protein: recombinant; tags: N-terminal GST; dsDNA, one strand shown. In outline:
as §1

For the next assay, the target named is ETV1 (Homo sapiens, UniProt P50549 1-477). As to conditions: protein: recombinant; tags: N-terminal GST; dsDNA, one strand shown. In outline:
as §1

SPIB, sequence (Q01892 whole entry): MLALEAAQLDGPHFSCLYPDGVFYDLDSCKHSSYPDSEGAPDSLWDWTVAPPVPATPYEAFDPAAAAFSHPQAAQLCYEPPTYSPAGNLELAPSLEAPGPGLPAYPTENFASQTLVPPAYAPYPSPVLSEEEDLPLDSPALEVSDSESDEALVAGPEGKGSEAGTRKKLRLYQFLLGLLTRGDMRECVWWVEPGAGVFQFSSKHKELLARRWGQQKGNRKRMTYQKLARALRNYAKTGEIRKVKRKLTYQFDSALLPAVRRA
ETV1, sequence (P50549 whole entry): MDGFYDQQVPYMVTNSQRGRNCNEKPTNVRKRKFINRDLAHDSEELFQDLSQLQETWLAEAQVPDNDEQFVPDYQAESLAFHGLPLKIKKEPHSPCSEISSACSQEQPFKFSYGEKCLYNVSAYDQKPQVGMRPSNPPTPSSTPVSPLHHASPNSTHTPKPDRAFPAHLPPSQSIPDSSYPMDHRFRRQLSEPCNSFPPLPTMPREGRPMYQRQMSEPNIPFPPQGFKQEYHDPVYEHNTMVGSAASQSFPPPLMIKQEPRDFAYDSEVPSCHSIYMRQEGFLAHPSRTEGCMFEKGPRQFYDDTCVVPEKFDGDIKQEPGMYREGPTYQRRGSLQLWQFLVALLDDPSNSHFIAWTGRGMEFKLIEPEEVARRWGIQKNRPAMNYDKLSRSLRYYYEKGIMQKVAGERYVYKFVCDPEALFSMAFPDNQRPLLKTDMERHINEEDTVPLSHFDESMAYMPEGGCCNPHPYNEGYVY
HSF1, sequence (Q00613 whole entry): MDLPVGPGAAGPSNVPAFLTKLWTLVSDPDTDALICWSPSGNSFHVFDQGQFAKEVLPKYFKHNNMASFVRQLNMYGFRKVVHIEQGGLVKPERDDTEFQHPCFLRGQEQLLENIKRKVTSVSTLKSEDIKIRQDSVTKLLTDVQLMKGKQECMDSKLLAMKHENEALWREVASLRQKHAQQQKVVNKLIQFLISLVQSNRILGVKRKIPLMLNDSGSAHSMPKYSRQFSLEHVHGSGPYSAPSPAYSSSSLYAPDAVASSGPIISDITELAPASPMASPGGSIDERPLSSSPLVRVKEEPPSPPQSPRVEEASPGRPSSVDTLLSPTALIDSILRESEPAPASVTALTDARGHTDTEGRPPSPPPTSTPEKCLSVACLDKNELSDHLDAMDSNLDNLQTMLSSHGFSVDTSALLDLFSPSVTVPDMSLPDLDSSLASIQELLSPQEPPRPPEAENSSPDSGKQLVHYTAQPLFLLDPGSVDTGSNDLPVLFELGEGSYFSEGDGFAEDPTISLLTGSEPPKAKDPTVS
CRX, sequence (O43186 whole entry): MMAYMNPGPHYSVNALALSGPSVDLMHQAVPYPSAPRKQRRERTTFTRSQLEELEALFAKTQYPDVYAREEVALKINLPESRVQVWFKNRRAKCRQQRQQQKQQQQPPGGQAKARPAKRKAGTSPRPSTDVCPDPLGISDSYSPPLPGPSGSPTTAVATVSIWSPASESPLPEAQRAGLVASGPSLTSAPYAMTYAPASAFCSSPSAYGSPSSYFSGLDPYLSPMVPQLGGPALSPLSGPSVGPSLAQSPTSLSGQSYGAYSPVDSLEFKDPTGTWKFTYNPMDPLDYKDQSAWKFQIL
ELF1, sequence (P32519 whole entry): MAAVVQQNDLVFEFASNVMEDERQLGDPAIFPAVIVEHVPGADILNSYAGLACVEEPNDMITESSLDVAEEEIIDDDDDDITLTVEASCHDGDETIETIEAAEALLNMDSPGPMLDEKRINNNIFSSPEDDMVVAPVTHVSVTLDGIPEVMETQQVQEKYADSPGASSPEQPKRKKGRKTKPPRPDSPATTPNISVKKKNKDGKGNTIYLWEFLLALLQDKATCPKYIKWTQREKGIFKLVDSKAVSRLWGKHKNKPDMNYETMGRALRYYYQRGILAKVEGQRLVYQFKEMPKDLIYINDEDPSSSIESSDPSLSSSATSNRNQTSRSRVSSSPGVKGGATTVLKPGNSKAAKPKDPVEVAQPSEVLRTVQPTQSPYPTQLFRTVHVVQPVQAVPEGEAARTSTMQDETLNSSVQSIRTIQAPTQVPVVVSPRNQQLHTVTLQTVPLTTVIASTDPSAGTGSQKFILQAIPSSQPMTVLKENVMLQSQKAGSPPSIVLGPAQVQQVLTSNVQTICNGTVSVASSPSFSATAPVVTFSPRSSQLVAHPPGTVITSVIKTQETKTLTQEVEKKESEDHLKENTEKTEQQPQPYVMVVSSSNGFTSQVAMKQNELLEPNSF
ELF4, sequence (Q99607 whole entry): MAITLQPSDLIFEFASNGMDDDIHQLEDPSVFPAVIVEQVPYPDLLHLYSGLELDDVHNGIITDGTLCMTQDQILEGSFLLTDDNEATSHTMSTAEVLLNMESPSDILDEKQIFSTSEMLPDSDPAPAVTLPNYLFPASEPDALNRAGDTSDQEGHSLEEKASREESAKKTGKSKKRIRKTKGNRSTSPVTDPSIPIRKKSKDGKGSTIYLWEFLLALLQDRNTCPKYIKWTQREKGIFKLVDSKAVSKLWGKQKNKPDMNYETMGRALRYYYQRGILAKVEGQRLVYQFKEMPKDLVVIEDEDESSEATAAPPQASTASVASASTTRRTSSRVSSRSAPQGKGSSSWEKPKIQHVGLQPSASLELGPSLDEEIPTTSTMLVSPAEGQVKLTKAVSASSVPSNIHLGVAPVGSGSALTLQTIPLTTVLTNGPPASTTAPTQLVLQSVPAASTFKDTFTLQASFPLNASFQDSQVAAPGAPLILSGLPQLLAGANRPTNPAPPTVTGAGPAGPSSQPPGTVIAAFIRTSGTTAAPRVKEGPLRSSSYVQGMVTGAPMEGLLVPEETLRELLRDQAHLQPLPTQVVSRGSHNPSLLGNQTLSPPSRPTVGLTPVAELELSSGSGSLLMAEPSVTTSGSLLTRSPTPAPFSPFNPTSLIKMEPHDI
ETV5, sequence (P41161 whole entry): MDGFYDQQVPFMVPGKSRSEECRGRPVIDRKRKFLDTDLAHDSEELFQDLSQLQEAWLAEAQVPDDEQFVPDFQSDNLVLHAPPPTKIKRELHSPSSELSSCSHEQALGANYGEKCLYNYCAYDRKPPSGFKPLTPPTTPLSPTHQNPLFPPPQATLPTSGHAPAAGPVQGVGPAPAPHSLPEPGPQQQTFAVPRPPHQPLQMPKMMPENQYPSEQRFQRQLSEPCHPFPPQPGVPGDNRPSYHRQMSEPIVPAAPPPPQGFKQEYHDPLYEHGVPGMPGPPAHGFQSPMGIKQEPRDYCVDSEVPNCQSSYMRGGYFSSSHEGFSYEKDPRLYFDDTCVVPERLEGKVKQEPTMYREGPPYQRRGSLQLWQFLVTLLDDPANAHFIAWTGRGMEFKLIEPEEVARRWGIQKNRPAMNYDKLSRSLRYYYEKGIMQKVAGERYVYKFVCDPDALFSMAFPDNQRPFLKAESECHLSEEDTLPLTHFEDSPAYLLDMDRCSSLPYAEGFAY

Turning to TTTCCA, the binding signal in the assay with FLI1 was 1.37 fold enrichment (6-mer frequency, TF over GST control); with ELK1, 1.31 fold enrichment (6-mer frequency, TF over GST control); with GABPA, 1.39 fold enrichment (6-mer frequency, TF over GST control); with ERG, 1.23 fold enrichment (6-mer frequency, TF over GST control); with ELF1, 1.36 fold enrichment (6-mer frequency, TF over GST control); in the assay with EHF, 1.27 fold enrichment (6-mer frequency, TF over GST control). For the same sequence, the binding signal with SPI1 is 1.37 fold enrichment (6-mer frequency, TF over GST control); in the assay with SPIB it was 1.39 fold enrichment (6-mer frequency, TF over GST control); with ELK3 it was 1.31 fold enrichment (6-mer frequency, TF over GST control); with FEV it was 1.34 fold enrichment (6-mer frequency, TF over GST control); with ETV5, 1.28 fold enrichment (6-mer frequency, TF over GST control); in the assay with HSF1, 2.18 fold enrichment (6-mer frequency, TF over GST control). In addition, the binding signal in the assay with SPIC was 1.18 fold enrichment (6-mer frequency, TF over GST control); with ELF4, 1.39 fold enrichment (6-mer frequency, TF over GST control); with ELK4 it was 1.39 fold enrichment (6-mer frequency, TF over GST control); with ETV2, 1.22 fold enrichment (6-mer frequency, TF over GST control); in the assay with ELF3 it was 1.19 fold enrichment (6-mer frequency, TF over GST control); with CRX, 1.61 fold enrichment (6-mer frequency, TF over GST control). The binding signal in the assay with ETV1 is 1.22 fold enrichment (6-mer frequency, TF over GST control).

Source of the values: article PMC7862700, “An all-to-all approach to the identification of sequence-specific readers for epigenetic DNA modifications on cytosine”.
